This is a sample that favours compounds with a hit; in the whole collection about 12% have one here.
HP1b chromo inh = HP1-beta chromodomain-methylated histone interaction inhibition | AlphaScreen HP1-beta / biotin-H3K9me3 peptide binding | actives 0.56% (n = 390,000) | Potency, µM (doses to about 114 µM), without a hit: at the top dose activity change, negative = inhibition, hits mostly inhibitors; further: nearly all actives have a fitted effect of over 70% in size
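HP1-beta protein (50 nM final) preincubated 30 min at room temperature with biotinylated H3(1-18)K9me3 peptide (50 nM) in PBS pH 7.4, 0.01% Tween-20, then compound added for 30 min. AlphaScreen streptavidin donor/nickel chelate acceptor beads (10 ug/mL final), 30 min dark, luminescence read.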
JMJD2A Tudor = blocks the human JMJD2A Tudor domain | O75164 | AlphaScreen JMJD2A-Tudor / H3K4me3 peptide binding | Potency, µM (titrated, usually from 114 µM), for the others: at the highest dose activity change, negative = inhibition, actives largely listed as inhibitors | actives 4.4% (n = 390,000) | AID 504339; further: on the % scale 0 is the no-effect control and ±100 the full control effect; nearly all actives have a fitted effect of over 50% in size
L3MBTL1 block = blocks human L3MBTL1; Q9Y468; AlphaScreen L3MBTL1–H3K9me1 peptide binding; Potency, µM (series often up to 57.1 µM), without a hit: at the highest dose activity, negative = inhibition, usual class: inhibitors; actives 0.66% (n = 230,000); AID 485360; further: on the % scale 0 is the no-effect control and ±100 the full control effect; nearly all actives have a fitted effect of over 60% in size
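Read-out is AlphaScreen signal from streptavidin donor and nickel chelate acceptor beads (10 ug/mL final each) bridging L3MBTL1 (50 nM) and biotinylated K9-monomethylated H3(1-15) peptide (75 nM), after 30 min compound exposure at room temperature.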
BAZ2B inh = inhibitors of human BAZ2B bromodomain | AlphaScreen BAZ2B-H3K14Ac peptide displacement | actives 4.4% (n = 360,000) | Potency, µM (top dose mostly 114 µM), for inactives: at the highest dose activity change, negative = inhibition, most hits filed as inhibitors | Q9UIF8; further: on the % scale 0 is the no-effect control and ±100 the full control effect; nearly all actives have a fitted effect of over 60% in size
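BAZ2B (50 nM) with biotin-H3(5-23)K14Ac peptide (50 nM) in PBS pH 7.4, 0.01% Tween-20, preformed 30 min, then compound 30 min at room temperature; top concentration 110uM. AlphaScreen streptavidin donor/nickel chelate acceptor beads (10 ug/mL final), 20 min dark, signal read.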
Sfp PPTase inh = inhibitors of Bacillus subtilis Sfp phosphopantetheinyl transferase | Potency, µM, without a hit: largest response in the series, negative = inhibition, usual class: inhibitors | Q9F4F7 | actives 3.5% (n = 310,000) | Biochemical Sfp PPTase activity, qHTS | AID 1490;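 further: the enzyme is Sfp with the accession as filed and its product quenches rhodamine fluorescence; 0% = enzyme reaction without inhibitor and -100% = no enzyme wells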
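Compounds were incubated with enzyme (final 15 nM) for 15 min at room temperature before substrate addition started the reaction. Fluorescence at 525 nm excitation, 598 nm emission was recorded immediately and after 30 minutes.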
G9a block = blocks human histone lysine methyltransferase G9a. Q96KQ7. G9a H3K9 monomethylation, AlphaScreen, 2 h. Potency, µM (series often up to 102 µM), without a hit: at the top dose activity, negative = inhibition, hits mostly inhibitors. actives 8.8% (n = 350,000). AID 504332; further: on the % scale 0 is the no-effect control and ±100 the full control effect; nearly all actives have a fitted effect of over 75% in size
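Signal arises when biotinylated H3K9 peptide, once monomethylated, bridges streptavidin donor and antibody-captured acceptor beads. Enzyme at 20 nM was preincubated 15 min with test compounds; peptide 500 nM and SAM 20 uM then reacted for 2 h.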
Numbers without * were called inactive; ? = inconclusive; / = not tested or not shown; [ ] = dose if it differs, or a comment. The call rests on the fitted dose curve; in most records, active means well fitted curve in the direction sought with a large enough effect; inconclusive means small, poorly fitted or top-dose-only effect, or another doubt; inactive means no such curve, though single readings can be large; an effect the other way counts as inactive or inconclusive. Potency means the concentration at half of the fitted maximal effect.

SMILES | HP1b chromo inh | JMJD2A Tudor | L3MBTL1 block | BAZ2B inh | Sfp PPTase inh | G9a block
c1ccc(-c2ccccc2OCCCCN2CCCCC2)cc1 | -33% | 40µM* | -9% | 79µM* | -12% | 13µM*
COCCNc1nc2nonc2nc1N1C[C@H]2CC[C@H]1C2 | 37% | 7% | 10% | 4% | -1% | 79µM*
CCOC(=O)c1c(NC(=O)CN2C(=O)c3ccccc3C2=O)sc(Cc2ccc3c(c2)OCO3)c1C | 22% | -6% | -1% | 2% | 19% | 20%
Nc1ccc(S(=O)(=O)c2cccc(N)c2)cc1 | 17% | -15% | 8% | -3% | 8% | -2%[59 µM]
COc1ccc(-c2nn(-c3ccccc3)cc2/C=N/Nc2ccc(S(N)(=O)=O)cc2[N+](=O)[O-])cc1OC | 1% | -13% | -8% | ? | 15% | -5%
COc1ccc2nc(CCN(C)C(=O)C3CCC(=O)N(Cc4cccc(F)c4)C3)[nH]c2c1 (centres undefined) | 19% | -31% | / | 50µM* | 6% | 7%
Cc1cc(OCC(=O)N2CCCCCC2)ccc1[N+](=O)[O-] | 21% | -9% | 11% | -5% | 12% | 1%[59 µM]
N#CC1=C(N)OC2=C(CC/C2=C\c2ccccc2)C1c1ccccc1 (centres undefined) | ? | ? | -1% | 89µM* | 21% | 45µM*
COc1ccc(CN(CC2CCCO2)S(=O)(=O)c2ccc(-n3cnnn3)c(OC)c2)cc1 (centres undefined) | 31% | -4% | -3% | -11% | 8% | -3%
CC(=O)c1ccc(NC(=O)c2cccc(N3C(=O)c4ccccc4C3=O)c2)cc1 | 14% | -5% | / | -31% | 4% | 79µM*
CC[C@@H](C)[C@@H](CO[C@@H](Cc1ccccc1)C(=O)N[C@@H](CCS(C)(=O)=O)C(=O)OC(C)C)NC[C@@H](N)CS | / | / | / | / | -27% | 22µM*
O=C(c1ccccc1O)N(Cc1cccs1)Cc1cccs1 | / | -22% | / | / | / | /
CCn1cc(C(=O)NCCc2ccc(Cl)cc2)c(=O)c2cc(S(=O)(=O)N3CCc4ccccc4C3)ccc21 | 33% | -12% | / | / | / | -13%[59 µM]
Cc1ccc(S(=O)(=O)N2CCCCC2)cc1C(=O)NCC1CCCO1 (centres undefined) | 18% | 2% | / | -2% | 16% | 19%
CO/N=C(\N)c1nonc1N | 32% | -8% | 1% | 3% | 20% | 15%
O=C(Nc1ccccc1C(F)(F)F)N1CCOc2ccc(Cl)cc21 | 6% | -27% | / | -16% | / | ?
CN(C(=O)CSc1n[nH]c(N)n1)C1CCCCC1 | 8% | -18% | -10% | / | / | /
Cc1csc(N/N=C/c2ccc(O)c([N+](=O)[O-])c2)n1 | ? | 45µM* | / | 4.5µM* | 32µM* | 14µM*
COc1ccc(CN2CCN(Cc3ccco3)CC2)c(OC)c1 | ? | 3.2µM* | / | 40µM* | 56µM* | 40µM*
CCN(CC)c1ccc(N)cc1S(=O)(=O)Nc1ccc(OC)cc1 | ? | -25% | -16% | ? | -25% | ?
Nc1nc2c(s1)CCc1ccccc1-2 | -31% | ? | / | ? | 79µM* | 10µM*
CCn1c2ccc(C)cc2c2n[nH]c(=S)nc21 | 28% | -30% | -1% | -36% | -9% | 7.1µM*
CC(=O)CSc1ncnc2nc[nH]c12 | 18% | -24% | 4% | -29% | 0% | -3%[59 µM]
NC(CS(=O)O)C(=O)O (centres undefined) | 23% | 35µM* | / | / | / | /
CC(C)c1nnc(NC(=O)C2CCN(C(=O)c3ccco3)CC2)s1 | -4% | -3% | / | 2% | -25% | 32µM*
SMILES | HP1b chromo inh | JMJD2A Tudor | L3MBTL1 block | BAZ2B inh | Sfp PPTase inh | G9a block
O=C(/C=C/Nc1ccccc1F)c1cccs1 | 28% | -8% | 0% | 1% | 9% | 32µM*
O=C1OCCC1N(C(=O)C1CC1)c1cccc(Cl)c1 (centres undefined) | / | / | / | / | -6% | /
C=CCOc1ccc(C=NNc2ccc(S(=O)(=O)Nc3ccccc3C(=O)O)cc2[N+](=O)[O-])cc1OC | ? | 16µM* | -27% | / | / | /
C/C=C/Cn1c(Br)nc2c1c(=O)[nH]c(=O)n2C | 47% | -11% | -6% | -2% | 7% | -9%[59 µM]
COc1ccc2[nH]c3c(Cl)ncnc3c2c1 | 24% | -7% | 4% | 8% | -1% | -11%
CCOC(=O)c1c(-c2cccs2)csc1N | ? | -35% | -18% | -38% | -21% | 50µM*
c1ccc(-c2ccccc2OCCn2cncn2)cc1 | 42% | 4% | 36% | -2% | -8% | ?
Cc1ccc(NC2CCCN(C(=O)c3ccccc3N3CCOCC3)C2)cc1C (centres undefined) | 27% | -21% | / | -33% | 16% | ?
Cc1c(Cl)cccc1NC(=O)CCN1CCOCC1 | 32% | -3% | -1% | 4% | 0% | 40µM*
Nc1cc(C(F)(F)F)ccc1NCCc1ccccn1 | ? | ? | / | ? | -1% | -18%
CCOc1ccc(-c2nnc(SCc3nc4ccccc4[nH]3)n2N)cc1 | 43% | 89µM* | / | ? | 1% | ?
O=C(N/N=C\c1ccc([N+](=O)[O-])o1)C1COc2ccccc2O1 (centres undefined) | 39% | -11% | -2% | -16% | -1% | 56µM*
Cc1ccc2c(=O)cc(C(=O)Nc3ccc(S(=O)(=O)N(C)Cc4ccccc4)cc3)oc2c1C | 65% | -14% | / | 16% | / | ?
CC(=O)C(C(C)=O)C1(O)C(=O)c2ccccc2C1=O | 51% | -5% | ? | -2% | -15% | 50µM*
Cc1csc(NC(=O)c2cnccn2)n1 | -2% | 7.9µM* | 36% | ? | -13% | 3.5µM*
CCOC(=O)c1c(NC(=O)CSc2nnc(CNC(=O)c3ccco3)n2C)sc2c1CCC2 | 6% | -32% | -14% | ? | -14% | 50µM*
COc1ccc(NC(=O)CCCN2C(=O)/C(=C\c3ccco3)SC2=S)cc1 | -13% | -29% | -22% | ? | ? | -7%[59 µM]
